Results taken from PubChem BioAssay (EPA / NIEHS).
Records with an inconclusive call do not appear. Calls of active or inactive are those of the source. How the source made its calls, unless noted: active means hit-call score of the fitted dose curve at least 0.9, where 1 is the maximum; inconclusive means response in the unintended direction; inactive means score below 0.9.

Assays:
[1] = molecular target: human Peroxisome Proliferator-activated Receptor alpha (PPARa), PPARA (gene 5465) (UniProt Q07869); assay: ATG_PPARa_TRANS: Attagene TRANS-FACTORIAL HepG2 Assay for human Peroxisome Proliferator-activated Receptor alpha (PPARa) (AID 2283001)
Chain of human Peroxisome Proliferator-activated Receptor alpha (PPARa), PPARA (gene 5465) (Q07869 whole entry, looked up, the tested form may be a part): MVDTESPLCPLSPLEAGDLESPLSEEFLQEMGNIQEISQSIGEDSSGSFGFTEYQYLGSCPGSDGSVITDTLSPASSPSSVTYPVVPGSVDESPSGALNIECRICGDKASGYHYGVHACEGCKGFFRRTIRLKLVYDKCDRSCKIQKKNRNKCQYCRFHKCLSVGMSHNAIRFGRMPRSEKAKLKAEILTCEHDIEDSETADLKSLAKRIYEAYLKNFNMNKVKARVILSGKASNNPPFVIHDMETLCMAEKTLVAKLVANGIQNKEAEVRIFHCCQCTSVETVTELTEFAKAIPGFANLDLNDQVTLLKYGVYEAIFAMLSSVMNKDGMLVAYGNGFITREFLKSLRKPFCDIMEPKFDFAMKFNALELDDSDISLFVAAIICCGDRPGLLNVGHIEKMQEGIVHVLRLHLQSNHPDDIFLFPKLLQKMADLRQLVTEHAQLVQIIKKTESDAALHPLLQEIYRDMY
Outline: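 HepG2 cells transiently transfected with multiplexed GAL4-UAS reporter units and chimeric NR-Gal4 constructs were dosed for 24 h. Reporter mRNA was measured by RT-PCR with fluorescent labelling and capillary electrophoresis; gain of signal fitted against DMSO.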

[2] = read-out: Intercellular Adhesion Molecule 1 (ICAM1), ICAM1 (gene 3383); assay: BSK_3C_ICAM1: BioMAP Diversity Plus: 3C Assay for Intercellular Adhesion Molecule 1 (ICAM1) Biomarker Activity (AID 2283003; active means hit-call score of the fitted dose curve at least 0.9, where 1 is the maximum; inactive means score below 0.9); settings: primary human endothelial cells (HUVEC); actives raise or lower the signal
Outline: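 Human vascular endothelial primary cells, 3C conditions, 24 h treatment. ICAM-1 by ELISA.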

[3] = BSK_3C_Proliferation: Cell Proliferation Assessment in the BioMAP Diversity Plus: 3C Assay (AID 2283006; active means hit-call score of the fitted dose curve at least 0.9, where 1 is the maximum; inactive means score below 0.9;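 on AC50: potency may reflect either rise or fall in cell number versus DMSO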); settings: primary human endothelial cells (HUVEC)
Outline: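 Proliferation of human vascular endothelial primary cells after 48 h dosing, quantified as SRB-stained protein at 560 nm relative to DMSO.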

[4] = molecular target: Peroxisome proliferator-activated receptor gamma (Homo sapiens) (UniProt P37231); assay: ATG_PPARg_TRANS: Attagene TRANS-FACTORIAL HepG2 Assay for human Peroxisome Proliferator-activated Receptor-gamma (PPARg) (AID 2283007)
Chain of Peroxisome proliferator-activated receptor gamma (Homo sapiens) (P37231 whole entry, looked up, the tested form may be a part): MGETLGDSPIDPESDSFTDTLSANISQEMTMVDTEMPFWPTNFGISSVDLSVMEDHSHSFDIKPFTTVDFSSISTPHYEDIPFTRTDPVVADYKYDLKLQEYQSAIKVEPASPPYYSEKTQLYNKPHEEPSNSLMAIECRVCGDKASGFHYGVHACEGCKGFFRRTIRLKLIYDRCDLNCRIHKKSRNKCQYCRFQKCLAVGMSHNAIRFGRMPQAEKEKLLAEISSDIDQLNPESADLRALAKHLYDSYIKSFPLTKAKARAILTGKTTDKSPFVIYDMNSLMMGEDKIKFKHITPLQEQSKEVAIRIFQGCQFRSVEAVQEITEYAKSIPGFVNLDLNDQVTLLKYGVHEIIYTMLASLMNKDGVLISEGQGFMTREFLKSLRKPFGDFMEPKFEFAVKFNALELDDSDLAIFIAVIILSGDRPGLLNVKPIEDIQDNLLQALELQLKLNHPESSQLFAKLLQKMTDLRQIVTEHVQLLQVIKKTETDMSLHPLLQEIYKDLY
Outline: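 Liver-derived HepG2 cells expressing an exogenous NR-Gal4 chimera alongside GAL4-UAS reporter genes; 24 h exposure. Fluorescence of reporter RT-PCR products, separated by capillary electrophoresis, gives mRNA induction relative to DMSO.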

[5] = molecular target: Nuclear receptor subfamily 1 group I member 2 (Homo sapiens) (UniProt O75469); assay: ATG_PXR_TRANS: Attagene TRANS-FACTORIAL HepG2 Assay for human Pregnane X Receptor (PXR) (AID 2283008)
Chain of Nuclear receptor subfamily 1 group I member 2 (Homo sapiens) (O75469 whole entry, looked up, the tested form may be a part): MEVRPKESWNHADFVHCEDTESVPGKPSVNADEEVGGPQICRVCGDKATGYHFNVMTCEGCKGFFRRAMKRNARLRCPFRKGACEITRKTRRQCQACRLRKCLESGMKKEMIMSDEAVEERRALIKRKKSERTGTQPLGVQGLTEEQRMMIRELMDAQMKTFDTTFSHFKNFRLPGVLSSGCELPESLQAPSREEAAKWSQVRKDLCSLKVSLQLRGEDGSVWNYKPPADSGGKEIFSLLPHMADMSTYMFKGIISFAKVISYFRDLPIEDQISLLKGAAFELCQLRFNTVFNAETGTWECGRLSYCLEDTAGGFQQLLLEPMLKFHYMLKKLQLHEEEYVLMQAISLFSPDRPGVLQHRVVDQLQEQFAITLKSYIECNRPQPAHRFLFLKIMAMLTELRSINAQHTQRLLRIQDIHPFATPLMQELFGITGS
Outline: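 HepG2 cells transiently transfected with GAL4-UAS reporter units and PXR-Gal4 chimera, exposed 24 h. Reporter mRNA quantified by RT-PCR, fluorescent labelling, HpaI digestion and capillary electrophoresis; gain of signal vs DMSO.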

[6] = molecular target: human Peroxisome Proliferator-activated Receptor delta (PPARd), PPARD (gene 5467) (UniProt Q03181); assay: ATG_PPARd_TRANS: Attagene TRANS-FACTORIAL HepG2 Assay for human Peroxisome Proliferator-activated Receptor delta (PPARd) (AID 2283002)
Chain of human Peroxisome Proliferator-activated Receptor delta (PPARd), PPARD (gene 5467) (Q03181 whole entry, looked up, the tested form may be a part): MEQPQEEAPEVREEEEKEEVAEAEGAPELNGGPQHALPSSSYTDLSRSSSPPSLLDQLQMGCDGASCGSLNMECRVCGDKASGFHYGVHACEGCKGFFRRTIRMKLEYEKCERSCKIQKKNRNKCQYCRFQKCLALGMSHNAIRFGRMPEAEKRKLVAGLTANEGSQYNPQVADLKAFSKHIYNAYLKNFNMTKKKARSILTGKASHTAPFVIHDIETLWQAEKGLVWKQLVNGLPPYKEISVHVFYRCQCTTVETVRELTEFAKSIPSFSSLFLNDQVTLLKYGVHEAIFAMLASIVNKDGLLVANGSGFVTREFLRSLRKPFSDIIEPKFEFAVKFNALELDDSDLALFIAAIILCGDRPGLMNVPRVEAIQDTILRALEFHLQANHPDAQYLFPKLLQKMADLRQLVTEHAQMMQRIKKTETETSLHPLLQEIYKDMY
Outline: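 HepG2 cells transiently transfected with multiplexed GAL4-UAS reporter units and exogenous chimeric NR-Gal4 proteins; 24 h compound exposure. Reporter mRNA measured by RT-PCR, 6-FAM labelling, HpaI digestion and capillary electrophoresis; gain of signal versus DMSO.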

[7] = molecular target: human Retinoic Acid Receptor beta (RARb), RARB (gene 5915) (UniProt P10826); assay: ATG_RARb_TRANS: Attagene TRANS-FACTORIAL HepG2 Assay for human Retinoic Acid Receptor beta (AID 2283004)
Chain of human Retinoic Acid Receptor beta (RARb), RARB (gene 5915) (P10826 whole entry, looked up, the tested form may be a part): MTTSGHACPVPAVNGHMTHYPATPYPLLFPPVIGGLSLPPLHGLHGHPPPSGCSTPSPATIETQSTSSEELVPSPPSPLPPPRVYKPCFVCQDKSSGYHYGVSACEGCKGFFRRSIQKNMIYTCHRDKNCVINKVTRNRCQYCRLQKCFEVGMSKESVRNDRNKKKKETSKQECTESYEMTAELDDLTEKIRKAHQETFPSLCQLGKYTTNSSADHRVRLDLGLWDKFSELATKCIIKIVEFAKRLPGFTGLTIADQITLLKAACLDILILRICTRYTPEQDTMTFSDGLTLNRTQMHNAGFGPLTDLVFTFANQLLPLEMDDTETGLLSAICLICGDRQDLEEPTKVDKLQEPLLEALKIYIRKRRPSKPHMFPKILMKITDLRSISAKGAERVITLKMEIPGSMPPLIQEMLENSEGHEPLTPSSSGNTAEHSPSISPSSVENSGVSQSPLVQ
Outline: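 Induction of reporter mRNA from a chimeric RARb-Gal4 construct was measured by RT-PCR, FAM labelling, HpaI digestion and capillary electrophoresis. Measurements followed 24 h compound treatment of transiently transfected human HepG2 liver cells, with DMSO as baseline.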

[8] = molecular target: Retinoic acid receptor alpha (Homo sapiens) (UniProt P10276); assay: ATG_RARa_TRANS: Attagene TRANS-FACTORIAL HepG2 Assay for human Retinoic Acid Receptor alpha (RARa) (AID 2283005)
Chain of Retinoic acid receptor alpha (Homo sapiens) (P10276 whole entry, looked up, the tested form may be a part): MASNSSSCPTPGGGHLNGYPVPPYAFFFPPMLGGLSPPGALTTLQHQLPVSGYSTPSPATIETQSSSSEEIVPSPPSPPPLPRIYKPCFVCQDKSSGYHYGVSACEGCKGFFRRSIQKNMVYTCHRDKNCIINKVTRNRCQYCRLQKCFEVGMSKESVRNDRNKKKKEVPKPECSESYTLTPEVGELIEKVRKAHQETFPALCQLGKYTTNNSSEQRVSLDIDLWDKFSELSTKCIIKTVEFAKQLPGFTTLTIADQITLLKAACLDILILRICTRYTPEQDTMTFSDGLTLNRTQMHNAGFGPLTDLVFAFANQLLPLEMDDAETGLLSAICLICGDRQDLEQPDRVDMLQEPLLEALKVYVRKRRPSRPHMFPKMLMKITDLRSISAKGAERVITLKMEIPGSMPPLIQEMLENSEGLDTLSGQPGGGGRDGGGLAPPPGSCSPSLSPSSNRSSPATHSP
Outline: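 HepG2 cells transiently transfected with multiple reporter units expressing chimeric RARα-GAL4 fusion, with GAL4-UAS-driven reporters. After 24 h compound exposure, reporter mRNA induction quantified by RT-PCR and capillary electrophoresis with fluorescent labeling; gain-of-signal fitted relative to DMSO control.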

[9] = molecular target: human Retinoic Acid Receptor gamma (RARg), RARG (gene 5916) (UniProt P13631); assay: ATG_RARg_TRANS: Attagene TRANS-FACTORIAL HepG2 Assay for human Retinoic Acid Receptor gamma (RARg) (AID 2283009)
Chain of human Retinoic Acid Receptor gamma (RARg), RARG (gene 5916) (P13631 whole entry, looked up, the tested form may be a part): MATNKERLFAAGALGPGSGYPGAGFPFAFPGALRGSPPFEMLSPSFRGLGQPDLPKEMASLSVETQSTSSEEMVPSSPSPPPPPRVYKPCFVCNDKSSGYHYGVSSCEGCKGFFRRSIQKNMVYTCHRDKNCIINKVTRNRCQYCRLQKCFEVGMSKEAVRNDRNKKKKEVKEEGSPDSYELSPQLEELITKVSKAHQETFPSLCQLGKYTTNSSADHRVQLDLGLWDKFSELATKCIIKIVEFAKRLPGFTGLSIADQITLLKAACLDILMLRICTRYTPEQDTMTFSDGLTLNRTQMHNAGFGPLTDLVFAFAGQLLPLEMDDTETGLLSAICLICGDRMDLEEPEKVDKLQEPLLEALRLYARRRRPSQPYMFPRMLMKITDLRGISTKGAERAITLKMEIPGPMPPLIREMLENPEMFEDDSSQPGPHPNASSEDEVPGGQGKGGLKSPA
Outline: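 HepG2, RARg-GAL4 TRANS system, 24 h exposure; reporter mRNA by RT-PCR + CE fluorescence; increase over DMSO.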

[10] = molecular target: human RAR-related Orphan Receptor beta (RORb), RORB (gene 6096) (UniProt Q92753); assay: ATG_RORb_TRANS: Attagene TRANS-FACTORIAL HepG2 Assay for human RAR-related Orphan Receptor beta (RORb) (AID 2283010)
Chain of human RAR-related Orphan Receptor beta (RORb), RORB (gene 6096) (Q92753 whole entry, looked up, the tested form may be a part): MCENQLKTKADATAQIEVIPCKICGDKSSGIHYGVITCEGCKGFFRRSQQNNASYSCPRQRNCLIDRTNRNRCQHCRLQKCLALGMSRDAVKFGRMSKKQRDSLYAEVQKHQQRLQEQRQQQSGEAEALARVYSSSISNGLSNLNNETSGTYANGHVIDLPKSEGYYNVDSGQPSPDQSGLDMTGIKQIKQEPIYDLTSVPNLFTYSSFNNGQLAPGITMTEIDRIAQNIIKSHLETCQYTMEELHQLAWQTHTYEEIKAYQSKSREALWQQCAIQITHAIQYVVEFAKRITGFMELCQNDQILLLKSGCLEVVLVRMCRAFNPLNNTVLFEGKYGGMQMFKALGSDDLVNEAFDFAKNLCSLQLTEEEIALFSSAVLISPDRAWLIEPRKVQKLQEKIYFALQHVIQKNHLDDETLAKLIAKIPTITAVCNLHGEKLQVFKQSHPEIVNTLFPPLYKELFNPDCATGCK
Outline: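 In this TRANS-format test, human HepG2 cells express chimeric NR-Gal4 fusion proteins driving GAL4-UAS reporters. After 24 h dosing, reporter transcripts are measured by fluorescent RT-PCR/capillary electrophoresis, with DMSO as negative control.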

Measured: AC50

Cn1c(=O)c2[nH]cnc2n(C)c1=O
inactive: [1] | [2] | [3] | [4] | [5]

Cn1cc[nH]c1=S
inactive: [1] | [6] | [2] | [7] | [3]

NC(=O)N(O)[C@@H]1COc2cc(OCc3ccccc3)ccc21
inactive: [1] | [2] | [7] | [3] | [4] | [5]

O=C(Cl)C(F)(F)C(F)(F)C(F)(F)C(=O)Cl
not listed: [6]
inactive: all other assays above

O=S1(=O)CCCO1
inactive: [1] | [2] | [3] | [10]

c1ccc2ncccc2c1
inactive: [1] | [2] | [3]

C[C@]12C=CC(=O)C=C1CC[C@H]1[C@@H]3C[C@@H](O)[C@](O)(C(=O)CO)[C@@]3(C)C[C@H](O)[C@@]12F
inactive: [1] | [2] | [3] | [5] | [10]

OC(CCl)CCl
inactive: [1] | [2] | [3]

CCc1ccc(O)c(C(C)(C)C)c1
active: [2] 31.5 µM | [3] 34.8 µM | [5] 17.4 µM
inactive: [1] | [4] | [10]

CCCCCCCC/C=C\CCCCCCCC(=O)OC[C@@H](O)[C@H]1OC[C@H](O)[C@H]1O
inactive: [1] | [2] | [8] | [3] | [4] | [9]

CCN(CC)C(=S)SSC(=S)N(CC)CC
inactive: [1] | [4] | [10]
active: [2] 34.9 µM | [5] 49.6 µM

CC(=O)c1ccccc1
inactive: [1] | [2] | [3] | [4]

FC(F)=C(F)C(F)(F)C(F)(F)C(F)(F)C(F)(F)C(F)(F)C(F)(F)F
not listed: [6] | [10]
inactive: all other assays above

NCC(F)(F)C(F)(F)C(F)(F)C(F)(F)F
inactive: [1] | [2] | [3] | [4] | [5] | [10]

OCc1ccccc1
inactive: [1] | [2] | [7] | [8] | [3] | [4]

O=S(=O)(O)c1ccc(N=Nc2c(O)ccc3cc(S(=O)(=O)O)ccc23)cc1
inactive: [1] | [6] | [8] | [3] | [5] | [10]

O=S(=O)(O)CCC(F)(F)C(F)(F)C(F)(F)C(F)(F)C(F)(F)C(F)(F)F
inactive: all assays above

CCCCN1C(=O)[C@@H]([C@H](O)C2CCCCC2)NC(=O)C12CCN(Cc1ccc(Oc3ccc(C(=O)O)cc3)cc1)CC2
active: [3] 28.2 µM
inactive: [1] | [6] | [4] | [5]

C[Si](C)(C)C(F)(F)C(F)(F)C(F)(F)F
not listed: [6]
inactive: all other assays above

C[C@@H](Oc1ccc(CNC(=O)c2cccnc2Oc2ccc3c(c2)OCO3)c(F)c1)C(=O)O
active: [4] 24.3 µM
not listed: [7] | [8] | [9]
inactive: all other assays above

CCn1nc(C)c2c1C(=O)NCC(c1ccc(O)cc1)=N2
inactive: [1] | [6] | [2] | [5]
active: [3] 20 µM | [4] 8.02 µM

OCCC(F)(F)C(F)(F)C(F)(F)C(F)(F)F
not listed: [6]
inactive: all other assays above
